Shown are actives, neighbours in structure and some others; about 0.43% of the full set was active somewhere.
N370S GC mod: inhibitors or activators of N370S glucocerebrosidase for Gaucher disease. P04062. N370S GC spleen homogenate, 4MU-glucoside fluorescence. Potency, µM (top dose mostly 59.4 µM), for inactives: top-dose activity change, negative = inhibition, usual class: inhibitors. 0.092% of 330,000 active;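 further: potency means the concentration at half of the fitted maximal effect; 0% = full enzyme activity and -100% = no enzyme basal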
aGal spleen mod: inhibitors or activators of human alpha-galactosidase in spleen homogenate; Potency, µM (top dose mostly 80 µM), for inactives: top-dose activity change, negative = inhibition, most hits filed as inhibitors; P06280; human spleen homogenate, 4MU-alpha-Gal fluorescence, 40 min; 0.008% of 240,000 active;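 further: potency means the concentration at half of the fitted maximal effect; 0% = enzyme with vehicle and -100% = no enzyme basal signal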
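Human spleen homogenate (1 ug) was the enzyme source, with 4-methylumbelliferyl-alpha-D-galactopyranoside (1 mM final) in pH 5.0 citrate buffer with 0.01% Tween-20. Compounds were titrated; after 40 min at 37C, NaOH/glycine stop, 4-MU fluorescence read; AC50 from Hill fits.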
GAA spleen mod: lysosomal alpha-glucosidase (human) modulation | human spleen homogenate, 4-MU-alpha-glucoside fluorescence | AID 2112 | 0.006% of 240,000 active | P10253 | Potency, µM (top dose mostly 79.9 µM), for the others: top-dose activity change, negative = inhibition, hits mostly inhibitors;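 further: potency means the concentration at half of the fitted maximal effect; 0% = enzyme with vehicle and -100% = no enzyme basal signal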
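Human spleen homogenate (1 ug) incubated with compounds and 1 mM 4-methylumbelliferyl-alpha-D-glucopyranoside in pH 5.0 citrate/phosphate buffer, 37 C, 40 min. Stopped at pH 10; 4-MU fluorescence (Ex 365/Em 440 nm); AC50 by Hill fit.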
GAA glycogen mod: alters human alpha-glucosidase cleavage of glycogen. P10253. recombinant GAA, glycogen substrate, Amplex Red glucose oxidase fluorescence. Potency, µM (doses to about 76.4 µM), for the others: at the highest dose activity change, negative = inhibition, usual class: inhibitors. 0.38% of 300,000 active;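 further: potency means the concentration at half of the fitted maximal effect; 0% = full enzyme reaction and -100% = no-enzyme basal signal; the screen sought inhibitors and activators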
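Natural-substrate format: glycogen cleavage by 4 nM human enzyme, glucose read by Amplex Red coupling (Ex 573, Em 610 nm). Normalized to enzyme and no-enzyme controls.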
GLA inh pH 4.5: alpha-galactosidase A (human) inhibition, pH 4.5; purified enzyme, 4-MU-alpha-Gal fluorescence, pH 4.5; 230,000 tested, under 10 active; activity change, negative = inhibition, % at 105 µM;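 further: 0% = full activity with enzyme and -100% = basal without enzyme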
Target sequence (P06280 whole entry, looked up): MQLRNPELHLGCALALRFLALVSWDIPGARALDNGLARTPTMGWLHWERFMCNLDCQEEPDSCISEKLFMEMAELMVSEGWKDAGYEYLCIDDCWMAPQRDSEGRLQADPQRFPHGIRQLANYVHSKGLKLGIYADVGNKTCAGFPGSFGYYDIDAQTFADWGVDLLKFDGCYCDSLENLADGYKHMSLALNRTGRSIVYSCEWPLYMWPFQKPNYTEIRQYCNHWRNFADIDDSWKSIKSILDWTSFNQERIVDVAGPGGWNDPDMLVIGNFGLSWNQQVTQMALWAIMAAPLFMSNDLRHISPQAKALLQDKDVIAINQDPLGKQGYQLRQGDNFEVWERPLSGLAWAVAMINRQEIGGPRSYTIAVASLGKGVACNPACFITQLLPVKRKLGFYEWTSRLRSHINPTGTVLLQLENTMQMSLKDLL
GAA inhib: blocks human lysosomal alpha-glucosidase | P10253 | purified human GAA, 4-MU-alpha-glucoside fluorescence | Potency, µM (doses to about 76.9 µM), inactives show top-dose activity change, negative = inhibition, usual class: inhibitors | 0.005% of 200,000 active | AID 1466;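 further: potency means the concentration at half of the fitted maximal effect; plate controls were uninhibited enzyme wells for no effect and no-enzyme background for full effect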
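Activity normalized between no-enzyme (basal) and enzyme-only wells. Conditions: 4 nM human enzyme, 400 uM fluorogenic substrate, citrate/phosphate pH 5.0 with Tween-20, 20 min room temperature, compounds up to 77 uM.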
* marks the source's active call; other numbers are inactive results; ? = inconclusive; . = no result given; [ ] = dose if it differs, or a comment. The call rests on the fitted dose curve; in most records, active means well fitted curve in the direction sought with a large enough effect; inconclusive means small, poorly fitted or top-dose-only effect, or another doubt; inactive means no such curve, though single readings can be large; an effect the other way counts as inactive or inconclusive.

SMILES	N370S GC mod	aGal spleen mod	GAA spleen mod	GAA glycogen mod	GLA inh pH 4.5	GAA inhib
O=c1[nH]sc2cc(F)ccc12	-5.3%	2.0%	7.5%	-3.7%	-10.2[21.1 µM]	-5.6%
O=C(Cc1ccccc1)N1CCN(C2CCCC2)CC1	6.9%	7.0%	0.2%	15.3%	2.5	-11.1%
O=P(Oc1ccccc1)(Oc1ccccc1)c1ccccc1	18.4%	-2.8%	-3.7%	0.0%	-4.6	.
CN1[C@@H]2CC[C@H]1CC(O[C@@H](c1ccccc1)c1ccc(Cl)cc1)C2 (stereo partly specified)	7.94µM*	13.9%	0.2%	.	-25.6	.
Oc1ccc(/C=N/NP(=S)(c2ccccc2)c2ccccc2)cc1	?	1.1%	-8.3%	-15.5%	-11.0	-8.7%
CN1CCC(=O)N(CCN=[N+]=[N-])CC1	2.4%	.	.	50.1µM*	.	.
COc1ccc(O)c2c(=O)c3c(OC)cc4c(c3oc12)C1C=COC1O4 (stereo unspecified)	17.4%	2.8%	-0.2%	8.8%	-10.6	.
CC(NC(=O)Oc1ccccc1)C(c1cccs1)N1CCOCC1 (stereo unspecified)	2.3%	2.0%	-10.0%	3.6%	-2.1	5.9%
O=c1c(O)c(-c2ccc(O)c(O)c2)oc2cc(O)cc(O)c12	?	-19.2%	0.9%	?	-16.4	.
CN1CC(C(=O)c2ccc(Cl)cc2)C(c2ccc(N(C)C)cc2)C1 (stereo unspecified)	1.2%	3.2%	2.2%	-4.3%	-5.6	?
OC[C@@H]1[C@@H](O)[C@H](O)[C@H]2[C@@H](O)CCN21	-6.2%	1.1%	28.2µM*	.	.	.
O=C1C2CCN(CC2)[C@@H]1Cc1ccc2ccccc2c1O	-19.3%	2.7%	-4.1%	7.88µM*	5.1	-4.4%
O=C(NC1(C(F)(F)F)Oc2ccccc2O1)N1CCC2(CC1)OCCO2	0.3%	5.0%	-0.6%	5.62µM*	-4.7	-5.4%
O=C(c1ccccc1F)N1C[C@H]2C[C@@H](C1)c1cccc(=O)n1C2	-5.9%	.	.	5.4%[76.3 µM]	.	.
CCCCCCCCCCCC[N+](C)(C)CCOc1ccccc1	4.47µM*	10.4%	9.1%	.	.	.
CN1C(=O)C(Cc2cccc3ccccc23)C(=O)N(C)C1=O	5.0%	0.7%	-3.5%	?	2.7	-18.0%
O=C(N/N=C1/CN2CCC1CC2)c1cc2ccccc2cc1O	-21.5%	-11.8%	-0.6%	35.5µM*	5.5	-0.6%
OCCCc1ccc(O)c(O)c1	4.6%	9.5%	-1.2%	35.5µM*	0.1	.
O=C(O)C1Sc2[nH]c(=O)sc2C2c3cc(Cl)ccc3OC(=O)C12 (stereo unspecified)	11.2%	3.1%	5.3%	15.8µM*	-3.4	5.8%
CCOc1cc(-c2nc3c(C)cccn3c2NCC2CCCO2)ccc1O (stereo unspecified)	0.2%	9.3%	-1.4%	35.5µM*	7.2	-10.0%
Cn1c(=O)cc(OCC(=O)N2CCC3(CC2)OCCO3)c2ccccc21	-1.7%	12.8%	1.9%	-6.3%	5.4	0.4%
O=C(NC1(C(F)(F)F)Oc2ccc(Cl)cc2O1)N1CCC2(CC1)OCCO2 (stereo unspecified)	.	-1.2%	-1.8%	8.91µM*	0.4	1.6%
CCC(N)Cc1c[nH]c2ccccc12 (stereo unspecified)	-6.3%	-2.2%	-8.0%	3.2%	-0.3	.
CN1CCN(c2ccc3nccnc3c2)CC1	-4.1%	35.5µM*	?	7.2%	7.8	1.5%
Cc1cccn2c(NCC3CCCO3)c(C(C)C)nc12 (stereo unspecified)	4.7%	-11.7%	-5.3%	?	1.7	0.7%
SMILES	N370S GC mod	aGal spleen mod	GAA spleen mod	GAA glycogen mod	GLA inh pH 4.5	GAA inhib
CC(=O)O[C@@]12CO[C@@H]1C[C@@H](O)[C@@]1(C)C(=O)[C@H](O)C3=C(C)[C@@H](OC(=O)[C@H](O)[C@@H](NC(=O)c4ccccc4)c4ccccc4)C[C@@](O)([C@@H](OC(=O)c4ccccc4)C12)C3(C)C (stereo partly specified)	?	.	.	12.5%[76.3 µM]	.	.
O=c1cc(-c2ccc(O)c(O)c2)oc2cc(O)cc(O)c12	?	?	-0.7%	25.1µM*	-8.6	.
CC(C)c1cc2c(c(O)c1O)[C@@]1(C(=O)O)CCCC(C)(C)[C@@H]1CC2	-4.5%	6.5%	-1.5%	.	-7.3	.
Cc1cc2c(C(C)C)c(O)c(O)c(C=O)c2c(O)c1-c1c(C)cc2c(C(C)C)c(O)c(O)c(C=O)c2c1O	11.3%	4.3%	-2.5%	8.91µM*	-3.9	?
CN1CC(C(=O)c2ccc(Cl)cc2)C(c2ccc(Cl)cc2Cl)C1 (stereo unspecified)	17.8µM*	.	.	1.1%	.	.
CC1CN(O)C2CCc3c(no[n+]3[O-])C12O (stereo unspecified)	4.1%	8.3%	5.7%	8.84µM*	2.7	5.4%
COc1cc(/C=N/NP(=S)(c2ccccc2)c2ccccc2)ccc1O	?	-7.3%	-2.8%	24.9µM*	1.4	-4.6%
O=C(c1cc(F)ccc1F)C1CCCN(Cc2ccc3nonc3c2)C1 (stereo unspecified)	-1.7%	-5.3%	3.8%	-6.7%	3.9	5.7%
COc1cc(/C=C2\C(=O)NC(=O)N(c3ccc(C)cc3)C2=O)cc(OC)c1O	-5.4%	1.0%	-6.7%	-15.8%	-3.5	-8.1%
